PubChem BioAssay (NCI)
Where “and” joins values, the source holds several entries; their conditions need not be identical. Equal values may be shown once. The panel holds about 83,000 compounds, 20% with a hit somewhere; the sample as a whole holds those more often.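 Assay: single dose, 48 h. Readout: percent growth (0 = no net growth; negative = cell death). Active: <10.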 Values without a mark were called inactive. Calls of active or inactive are those of the source.

system: MDA-MB-468 breast; test: NCI-60 one-dose screen, 48 h (100 = growth as untreated, 0 = no growth, -100 = all killed); conditions: 10 µM unless noted

SMILES	growth
O=C(NNc1nc2cc(F)c(F)cc2n2c(CN3CC4CNCC4C3)ccc12)c1ncccn1 (stereo not given)	-10.6% (active)
CCN(CC)CCCC(CNc1ccnc2cc(Cl)ccc12)c1ccc(Cl)cc1 (stereo not given)	-78.1% (active) and -70.5% (active)
c1ccc(-c2nc3ccccc3s2)cc1	96.4%
O=C(OCc1ccc2c(Cl)cc(Cl)c(O)c2n1)N1CCN(C(=O)c2cc3cc(F)ccc3[nH]2)CC1	-5.15% (active)
N#CC1C(C#N)C2c3ccccc3C=CN2C1C(=O)c1ccc(Br)cc1 (stereo not given)	99.6%
COC(=O)c1cc(=O)nc(N/N=C/c2ccccc2O)s1	98%
CCN(CC)Cc1cc2[nH]c3c4ccc(Cl)cc4ncc3c2cc1OC	-12.8% (active) and -25.8% (active)
COc1cnc2c(c1)C(=O)c1c-2n(CCCN2CCC(O)CC2)c(=O)c2cc(F)ccc12	-57.2% (active)
Cc1cc(-c2cc(C)c(N)cc2C)c(C)cc1N	61%
O=C(c1ccc(Cl)cc1)C1C(c2ccccc2)C1[N+](=O)[O-] (stereo not given)	111%
CCN(CC)C(=O)CCCCCn1c2ccccc2c2c3c(c4c5ccccc5[nH]c4c21)C(=O)N(O)C3=O	51.5%
Clc1ccc([I+]c2ccc(Cl)cc2Cl)c(Cl)c1	-37.9% (active)
CCOC(=O)Cn1c(C)c(/C=N/NC(=O)c2cc3c(ccc4ccccc43)o2)c2ccccc21	16.1%
OCCN1CCN(CCCN2c3ccccc3Sc3ccc(C(F)(F)F)cc32)CC1	-47.1% (active)
CC(=O)ON1CCCC(P(=O)(OCCSC(=O)C(C)(C)C)OCCSC(=O)C(C)(C)C)C1=O (stereo not given)	32%
CNc1nnc2n(-c3ccccc3)c(=O)c3cnn(-c4ccccc4)c3n12	103%
Cc1ccc(S(=O)(=O)N2CCc3ccc(O)c4c3C2CCc2ccccc2-4)cc1 (stereo not given)	106%
CCOC(=O)NC(/C=C/c1ccccc1)NC(=O)OCC	99.7%
C[C@H]1[C@H](C)CC[C@]2(C(=O)N3CCN(C)CC3)CC[C@]3(C)C(=CC[C@@H]4[C@@]5(C)C/C(=C/c6ccco6)C(=O)C(C)(C)[C@@H]5CC[C@]43C)[C@H]12	19.2% [100 µM]
CN(C)CCCOc1ccc(C(=C(c2ccccc2)C2CCCC2)c2ccc(OCCCN(C)C)cc2)cc1	-78.9% (active)

SMILES	growth
COC1=C(C)C(=O)c2c(c(CCCl)c3n2CCC3O)C1=O (stereo not given)	91.5%
O=C1/C(=C/c2ccc(Oc3ccccc3)cc2)N=C(c2ccccc2)N1CCc1cccs1	108%
Cc1ccc(C(=O)Nc2ccccc2C(=O)N/N=C(\c2ccccc2)c2ccccn2)cc1	-1.12% (active)
Cc1nc(N)nc2c1CCC(Nc1ccccc1)S2 (stereo not given)	100%
CCOC(=O)c1cc(C(=O)c2ccc(Br)cc2)n2ccc(/C=C/c3cc[n+](CC(=O)c4ccc(OC)cc4)cc3)cc12	66.4%
COc1cc(CCN=Cc2ccccc2O)c([N+](=O)[O-])cc1OC	113%
NS(=O)(=O)c1ccc(CCN2C(=O)/C(=C\c3ccc(Cl)cc3)C=C2c2ccc(Oc3ccccc3)cc2)cc1	76.7%
CCCCN1CCN(c2ccc3nc(-c4ccc5nc(-c6ccc(OCC)cc6)[nH]c5c4)[nH]c3c2)CC1	67.3%
Cc1ccc(NC(=O)c2ccc(CN3CCN(C)CC3)c(I)c2)cc1Oc1ccc(-c2[nH]nc3ncnc(N)c23)cc1	105%
COc1ccc2c(c1)nc(N)c1c3ccccc3cn21	58.5%
Nc1c(C(=O)Nc2cccc(Br)c2)sc2nc3c(cc12)C(O)CCC3 (stereo not given)	29.8%
CON1CCC[C@]2(C)[C@H]3CC[C@@H]4[C@H]5[C@@H](O)C(C)(C)CC[C@]5(CO)CC[C@@]4(C)[C@]3(C)CC[C@H]2C1(C)C	114%
CNC(=O)OC1C(O[C@H]2C[C@H]3[C@@H]4CC=C5C[C@@H](O)CC[C@]5(C)[C@H]4CC[C@]3(C)[C@H]2[C@H](C)C(=O)CCC(C)C)OCC(O)C1OC1OCC(O)C(O)C1OC(=O)c1ccc(OC)cc1 (stereo not given in full)	-0.149% (active)
CS(=O)(=O)c1ccc(/C(=N/N=C(N)N)c2ccc(F)cc2)cc1	-5.12% (active)
C=C1CC2(OC1=O)C(=O)N(CCCCCCCN1C(=O)C3(CC(=C)C(=O)O3)c3ccccc31)c1ccccc12 (stereo not given)	-17% (active)
NC(CCl)=NCC12CC3CC(CC(C3)C1)C2	-31.3% (active)
CSc1nc(NCc2ccccc2)c(C#N)c(-c2cccc([N+](=O)[O-])c2)n1	110%
Cc1ccc(S(=O)(=O)Oc2ccc(NC(=O)c3ccc(Cl)cc3)cc2)cc1	95.2%
NC(CC(N)C(=O)O)C(=O)O (stereo not given)	90.5%
CCOC(=O)CC[C@H](NC(=O)c1ccc(NC)c2ccccc12)C(=O)OCC	95.1%
